# Data taken from the supplement of paper PMC6897291.
# Tests used:
# RIVA [1] = assay: growth inhibition by drug alone (1 - RLU/untreated control) (fraction); higher = stronger inhibition; settings: 177Lu-lilotomab satetraxetan 0 ug/ml
# Summary of the method: (§1)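 RIVA or U-2932 cells, untreated or pretreated 18 h with a radiolabelled anti-CD37 antibody conjugate (~600 MBq/mg; 0.5 µg/ml RIVA, 1 µg/ml U-2932), were washed and seeded at 3,000 cells/well on plates pre-printed with the Selleck Cambridge Cancer Compound library. Doses were 10/100 nM (RIVA) or 10/1,000 nM (U-2932). RealTime-Glo luminescence was read daily from day 3 after 1 h at 37°C. Growth inhibition is 1 − RLU/mean of 48 untreated no-drug wells per plate.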
# U-2932 [2] = assay: growth inhibition by drug plus 177Lu-lilotomab satetraxetan (1 - RLU/untreated control) (fraction); higher = stronger inhibition; settings: 177Lu-lilotomab satetraxetan 1 ug/ml
# Summary of the method: as §1
# RIVA [3] = assay: as above; settings: 177Lu-lilotomab satetraxetan 0.5 ug/ml
# Summary of the method: as §1
# U-2932 [4] = assay: growth inhibition by drug alone (1 - RLU/untreated control) (fraction); higher = stronger inhibition; settings: 177Lu-lilotomab satetraxetan 0 ug/ml
# Summary of the method: as §1
smiles,measurement,setting,value
CC1=C2C[C@H]3[C@@H](CC=C4C[C@@H](O)CC[C@@]43C)[C@@H]2CC[C@]12O[C@@H]1C[C@H](C)CN[C@H]1[C@H]2C [Cyclopamine],growth inhibition by drug alone,"RIVA [1]; 10 nM, time (day): 3",-0.0274
same,growth inhibition by drug alone,"RIVA [1]; 10 nM, time (day): 4",0.0131
same,growth inhibition by drug alone,"RIVA [1]; 10 nM, time (day): 5",-0.0438
same,growth inhibition by drug alone,"RIVA [1]; 10 nM, time (day): 6",-0.264
same,growth inhibition by drug alone,"RIVA [1]; 100 nM, time (day): 3",0.0149
same,growth inhibition by drug alone,"RIVA [1]; 100 nM, time (day): 4",0.0126
same,growth inhibition by drug alone,"RIVA [1]; 100 nM, time (day): 5",-0.0321
same,growth inhibition by drug alone,"RIVA [1]; 100 nM, time (day): 6",-0.131
same,growth inhibition by drug plus 177Lu-lilotomab satetraxetan,"U-2932 [2]; 10 nM, time (day): 3",0.0717
same,growth inhibition by drug plus 177Lu-lilotomab satetraxetan,"U-2932 [2]; 10 nM, time (day): 4",0.0954
same,growth inhibition by drug plus 177Lu-lilotomab satetraxetan,"U-2932 [2]; 10 nM, time (day): 5",0.107
same,growth inhibition by drug plus 177Lu-lilotomab satetraxetan,"U-2932 [2]; 10 nM, time (day): 6",0.127
same,growth inhibition by drug plus 177Lu-lilotomab satetraxetan,"U-2932 [2]; 1000 nM, time (day): 3",-0.0532
same,growth inhibition by drug plus 177Lu-lilotomab satetraxetan,"U-2932 [2]; 1000 nM, time (day): 4",0.0394
same,growth inhibition by drug plus 177Lu-lilotomab satetraxetan,"U-2932 [2]; 1000 nM, time (day): 5",0.0391
same,growth inhibition by drug plus 177Lu-lilotomab satetraxetan,"U-2932 [2]; 1000 nM, time (day): 6",0.0669
C[C@]12CCC(=O)C(O)=C1CC[C@@H]1[C@@H]2CC[C@]2(C)C(=O)CC[C@@H]12 [Formestane],growth inhibition by drug plus 177Lu-lilotomab satetraxetan,"U-2932 [2]; 10 nM, time (day): 3",-0.06
same,growth inhibition by drug plus 177Lu-lilotomab satetraxetan,"U-2932 [2]; 10 nM, time (day): 4",-0.00612
same,growth inhibition by drug plus 177Lu-lilotomab satetraxetan,"U-2932 [2]; 10 nM, time (day): 5",0.0406
same,growth inhibition by drug plus 177Lu-lilotomab satetraxetan,"U-2932 [2]; 10 nM, time (day): 6",0.141
same,growth inhibition by drug plus 177Lu-lilotomab satetraxetan,"U-2932 [2]; 1000 nM, time (day): 3",-0.0681
same,growth inhibition by drug plus 177Lu-lilotomab satetraxetan,"U-2932 [2]; 1000 nM, time (day): 4",-0.018
same,growth inhibition by drug plus 177Lu-lilotomab satetraxetan,"U-2932 [2]; 1000 nM, time (day): 5",0.0247
same,growth inhibition by drug plus 177Lu-lilotomab satetraxetan,"U-2932 [2]; 1000 nM, time (day): 6",0.18
CCC1(c2ccc(N)cc2)CCC(=O)NC1=O (stereo unspecified) [Aminoglutethimide (Cytadren)],growth inhibition by drug plus 177Lu-lilotomab satetraxetan,"U-2932 [2]; 10 nM, time (day): 3",-0.0302
same,growth inhibition by drug plus 177Lu-lilotomab satetraxetan,"U-2932 [2]; 10 nM, time (day): 4",0.0116
same,growth inhibition by drug plus 177Lu-lilotomab satetraxetan,"U-2932 [2]; 10 nM, time (day): 5",0.0252
same,growth inhibition by drug plus 177Lu-lilotomab satetraxetan,"U-2932 [2]; 10 nM, time (day): 6",0.0218
same,growth inhibition by drug plus 177Lu-lilotomab satetraxetan,"U-2932 [2]; 1000 nM, time (day): 3",-0.00688
same,growth inhibition by drug plus 177Lu-lilotomab satetraxetan,"U-2932 [2]; 1000 nM, time (day): 4",0.0339
same,growth inhibition by drug plus 177Lu-lilotomab satetraxetan,"U-2932 [2]; 1000 nM, time (day): 5",0.0642
same,growth inhibition by drug plus 177Lu-lilotomab satetraxetan,"U-2932 [2]; 1000 nM, time (day): 6",0.126
O=P1(N(CCCl)CCCl)NCCCO1 (stereo unspecified) [Cyclophosphamide monohydrate],growth inhibition by drug plus 177Lu-lilotomab satetraxetan,"U-2932 [2]; 10 nM, time (day): 3",-0.0289
same,growth inhibition by drug plus 177Lu-lilotomab satetraxetan,"U-2932 [2]; 10 nM, time (day): 4",-0.00591
same,growth inhibition by drug plus 177Lu-lilotomab satetraxetan,"U-2932 [2]; 10 nM, time (day): 5",0.0126
same,growth inhibition by drug plus 177Lu-lilotomab satetraxetan,"U-2932 [2]; 10 nM, time (day): 6",0.184
same,growth inhibition by drug plus 177Lu-lilotomab satetraxetan,"U-2932 [2]; 1000 nM, time (day): 3",-0.0442
same,growth inhibition by drug plus 177Lu-lilotomab satetraxetan,"U-2932 [2]; 1000 nM, time (day): 4",0.00578
same,growth inhibition by drug plus 177Lu-lilotomab satetraxetan,"U-2932 [2]; 1000 nM, time (day): 5",0.00582
same,growth inhibition by drug plus 177Lu-lilotomab satetraxetan,"U-2932 [2]; 1000 nM, time (day): 6",0.0795
CC[C@@H](C(=O)[C@@H](C)[C@@H](O)[C@H](C)[C@@H]1O[C@@H]([C@@H](CC)C(=O)O)CC[C@@H]1C)[C@H]1O[C@]2(C=C[C@@H](O)[C@]3(CC[C@@](C)([C@H]4CC[C@](O)(CC)[C@H](C)O4)O3)O2)[C@H](C)C[C@@H]1C [Salinomycin (Procoxacin)],growth inhibition by drug plus 177Lu-lilotomab satetraxetan,"U-2932 [2]; 10 nM, time (day): 3",0.0566
same,growth inhibition by drug plus 177Lu-lilotomab satetraxetan,"U-2932 [2]; 10 nM, time (day): 4",0.111
same,growth inhibition by drug plus 177Lu-lilotomab satetraxetan,"U-2932 [2]; 10 nM, time (day): 5",0.126
same,growth inhibition by drug plus 177Lu-lilotomab satetraxetan,"U-2932 [2]; 10 nM, time (day): 6",0.245
same,growth inhibition by drug plus 177Lu-lilotomab satetraxetan,"U-2932 [2]; 1000 nM, time (day): 3",0.381
same,growth inhibition by drug plus 177Lu-lilotomab satetraxetan,"U-2932 [2]; 1000 nM, time (day): 4",0.516
same,growth inhibition by drug plus 177Lu-lilotomab satetraxetan,"U-2932 [2]; 1000 nM, time (day): 5",0.607
same,growth inhibition by drug plus 177Lu-lilotomab satetraxetan,"U-2932 [2]; 1000 nM, time (day): 6",0.75
CN(C)CCN(C)CCc1ccc(Cl)c(Cl)c1,growth inhibition by drug alone,"RIVA [1]; 10 nM, time (day): 3",-0.216
same,growth inhibition by drug alone,"RIVA [1]; 10 nM, time (day): 4",-0.209
same,growth inhibition by drug alone,"RIVA [1]; 10 nM, time (day): 5",-0.338
same,growth inhibition by drug alone,"RIVA [1]; 10 nM, time (day): 6",-0.472
same,growth inhibition by drug alone,"RIVA [1]; 100 nM, time (day): 3",-0.276
same,growth inhibition by drug alone,"RIVA [1]; 100 nM, time (day): 4",-0.227
same,growth inhibition by drug alone,"RIVA [1]; 100 nM, time (day): 5",-0.333
same,growth inhibition by drug alone,"RIVA [1]; 100 nM, time (day): 6",-0.453
same,growth inhibition by drug plus 177Lu-lilotomab satetraxetan,"U-2932 [2]; 10 nM, time (day): 3",-0.0419
same,growth inhibition by drug plus 177Lu-lilotomab satetraxetan,"U-2932 [2]; 10 nM, time (day): 4",-0.0108
same,growth inhibition by drug plus 177Lu-lilotomab satetraxetan,"U-2932 [2]; 10 nM, time (day): 5",-0.00129
same,growth inhibition by drug plus 177Lu-lilotomab satetraxetan,"U-2932 [2]; 10 nM, time (day): 6",0.0756
same,growth inhibition by drug plus 177Lu-lilotomab satetraxetan,"U-2932 [2]; 1000 nM, time (day): 3",-0.131
same,growth inhibition by drug plus 177Lu-lilotomab satetraxetan,"U-2932 [2]; 1000 nM, time (day): 4",-0.0418
same,growth inhibition by drug plus 177Lu-lilotomab satetraxetan,"U-2932 [2]; 1000 nM, time (day): 5",-0.0272
same,growth inhibition by drug plus 177Lu-lilotomab satetraxetan,"U-2932 [2]; 1000 nM, time (day): 6",-0.0418
N.N.[Cl][Pt][Cl] [Cisplatin],growth inhibition by drug plus 177Lu-lilotomab satetraxetan,"U-2932 [2]; 10 nM, time (day): 3",0.000302
same,growth inhibition by drug plus 177Lu-lilotomab satetraxetan,"U-2932 [2]; 10 nM, time (day): 4",0.0521
same,growth inhibition by drug plus 177Lu-lilotomab satetraxetan,"U-2932 [2]; 10 nM, time (day): 5",0.0625
same,growth inhibition by drug plus 177Lu-lilotomab satetraxetan,"U-2932 [2]; 10 nM, time (day): 6",0.172
same,growth inhibition by drug plus 177Lu-lilotomab satetraxetan,"U-2932 [2]; 1000 nM, time (day): 3",-0.00976
same,growth inhibition by drug plus 177Lu-lilotomab satetraxetan,"U-2932 [2]; 1000 nM, time (day): 4",0.0376
same,growth inhibition by drug plus 177Lu-lilotomab satetraxetan,"U-2932 [2]; 1000 nM, time (day): 5",0.065
same,growth inhibition by drug plus 177Lu-lilotomab satetraxetan,"U-2932 [2]; 1000 nM, time (day): 6",0.206
same,growth inhibition by drug plus 177Lu-lilotomab satetraxetan,"RIVA [3]; 10 nM, time (day): 3",0.539
same,growth inhibition by drug plus 177Lu-lilotomab satetraxetan,"RIVA [3]; 10 nM, time (day): 4",0.565
same,growth inhibition by drug plus 177Lu-lilotomab satetraxetan,"RIVA [3]; 10 nM, time (day): 5",0.592
same,growth inhibition by drug plus 177Lu-lilotomab satetraxetan,"RIVA [3]; 10 nM, time (day): 6",0.599
same,growth inhibition by drug plus 177Lu-lilotomab satetraxetan,"RIVA [3]; 100 nM, time (day): 3",0.463
same,growth inhibition by drug plus 177Lu-lilotomab satetraxetan,"RIVA [3]; 100 nM, time (day): 4",0.526
same,growth inhibition by drug plus 177Lu-lilotomab satetraxetan,"RIVA [3]; 100 nM, time (day): 5",0.544
same,growth inhibition by drug plus 177Lu-lilotomab satetraxetan,"RIVA [3]; 100 nM, time (day): 6",0.57
Cc1cc2c(C(C)C)c(O)c(O)c(C=O)c2c(O)c1-c1c(C)cc2c(C(C)C)c(O)c(O)c(C=O)c2c1O [Gossypol],growth inhibition by drug alone,"U-2932 [4]; 10 nM, time (day): 3",-0.0803
same,growth inhibition by drug alone,"U-2932 [4]; 10 nM, time (day): 4",-0.0436
same,growth inhibition by drug alone,"U-2932 [4]; 10 nM, time (day): 5",-0.0537
same,growth inhibition by drug alone,"U-2932 [4]; 10 nM, time (day): 6",-0.0327
same,growth inhibition by drug alone,"U-2932 [4]; 1000 nM, time (day): 3",-0.00328
same,growth inhibition by drug alone,"U-2932 [4]; 1000 nM, time (day): 4",0.00751
same,growth inhibition by drug alone,"U-2932 [4]; 1000 nM, time (day): 5",0.00351
same,growth inhibition by drug alone,"U-2932 [4]; 1000 nM, time (day): 6",0.0148
same,growth inhibition by drug plus 177Lu-lilotomab satetraxetan,"U-2932 [2]; 10 nM, time (day): 3",-0.115
same,growth inhibition by drug plus 177Lu-lilotomab satetraxetan,"U-2932 [2]; 10 nM, time (day): 4",-0.0678
same,growth inhibition by drug plus 177Lu-lilotomab satetraxetan,"U-2932 [2]; 10 nM, time (day): 5",-0.0445
same,growth inhibition by drug plus 177Lu-lilotomab satetraxetan,"U-2932 [2]; 10 nM, time (day): 6",0.0445
same,growth inhibition by drug plus 177Lu-lilotomab satetraxetan,"U-2932 [2]; 1000 nM, time (day): 3",-0.0917
same,growth inhibition by drug plus 177Lu-lilotomab satetraxetan,"U-2932 [2]; 1000 nM, time (day): 4",-0.0427
same,growth inhibition by drug plus 177Lu-lilotomab satetraxetan,"U-2932 [2]; 1000 nM, time (day): 5",-0.011
same,growth inhibition by drug plus 177Lu-lilotomab satetraxetan,"U-2932 [2]; 1000 nM, time (day): 6",0.0745
